The values below come from PubChem BioAssay (NCATS).

Records with an inconclusive call do not appear. A call without a number means that no potency is given here. Calls of active or inactive are those of the source. Calls follow the shape of the full dose curve. Numbered stars: 1 amine (or outer) side, 2 acyl side, 3 side chain; on linkers, the order of the positions; unused ones are H or OH. Square brackets hold non-standard residues; d marks the D form. Side chains are listed from the residue outwards. Peptide text beside a SMILES is read from it. * marks the point of attachment. Ethylenediamine = C(CN[*:2])N[*:1]; Hyp = O=C(O)[C@@H]1C[C@@H](O)CN1; Phg = N[C@H](C(=O)O)c1ccccc1; CO = O=C([*:1])[*:2]; Bn = c1ccc(C*)cc1

This experiment in a line: Primary qHTS for Vero E6 cytotoxicity: counterscreen for inhibitors of SARS-S pseudo-typed particle cell entry (AID 1479150). To be noted: cell viability; series mostly up to 57.1 µM. On the technique in general: In qHTS, concentration-response curves come from the screen itself.
Take `C[C@H](NCCc1ccc(O)cc1)[C@H](O)c1ccc(O)cc1`: the Potency result is “inactive”.

As for `CCOC(=O)[C@H](C)C[C@@H](Cc1ccc(-c2ccccc2)cc1)NC(=O)CCC(=O)O`, the Potency result was “inactive”. Still for that read-out and setting: with `C[N+]1(C)C2CC[C@H]1CC(OC(=O)C(O)c1ccccc1)C2` (stereo partly specified) the entry was “inactive”; with `CCC(=O)Oc1ccc2c(c1)CC[C@@H]1[C@H]2CC[C@]2(C)[C@@H](OC(=O)CC)CC[C@@H]12`, “inactive”; with `CCN1CCCC1CNC(=O)c1cc(S(=O)(=O)CC)ccc1OC` (stereo unspecified), “inactive”. Same read-out and setting: to `CC(=O)O[C@]1(C(C)=O)CC[C@H]2[C@@H]3C[C@H](C)C4=CC(=O)C=C[C@]4(C)[C@@]3(F)[C@@H](O)C[C@@]21C` belongs “inactive”; to `NCCCC[C@@H]1NC(=O)[C@@H](Cc2c[nH]c3ccccc23)NC(=O)[C@H](c2ccccc2)NC(=O)[C@@H]2C[C@@H](OC(=O)NCCN)CN2C(=O)[C@H](Cc2ccccc2)NC(=O)[C@H](Cc2ccc(OCc3ccccc3)cc2)NC1=O` (cyclo([Hyp]([CO-Ethylenediamine])[Phg][dW]KY(Bn)F)), “inactive”; to `CCCCOC(=O)C(=O)Nc1cccc(-c2nn[nH]n2)c1`, “inactive”.

With `CCCCC/C=C\C/C=C\C/C=C\CCCCC(=O)O`, the Potency entry was “inactive”. The same measure, in the same setting: with `Cc1ncc([N+](=O)[O-])n1CCOC(=O)c1ccccc1` the entry was “inactive”; with `CCOC(=O)COc1ccc2c(=O)cc(-c3ccccc3)oc2c1`, “inactive”.

`NC(=O)[C@H]1O[C@@H](O)[C@H](O)[C@@H](O)[C@@H]1O`: the Potency entry was “inactive”. On the same count and under the same terms, to `C[C@@H]1CCC[C@H](C)N1NC(=O)c1ccc(Cl)c(S(N)(=O)=O)c1` belongs “inactive”; to `C=C[C@@H]1C[C@]1(NC(=O)[C@@H]1C[C@@H]2CN1C(=O)[C@H](C(C)(C)C)NC(=O)O[C@@H]1C[C@H]1CCCCCc1nc3ccc(OC)cc3nc1O2)C(=O)NS(=O)(=O)C1CC1`, “inactive”; to `C=CC[N@@+]12CC[C@]34c5ccccc5N5/C=C6\C7N(/C=C(\C53)[C@@H](C[C@@H]41)/C(=C/CO)C2)c1ccccc1[C@@]71CC[N@@+]2(CC=C)C/C(=C\CO)[C@@H]6C[C@@H]12` (stereo partly specified), “inactive”. Same read-out and setting: to `CC(C)CN(C[C@@H](O)[C@H](Cc1ccccc1)NC(=O)O[C@H]1CCOC1)S(=O)(=O)c1ccc(N)cc1` belongs “inactive”; to `OC[C@H]1O[C@@H](O)[C@H](O)[C@@H](O)[C@@H]1O`, “inactive”. Still for that read-out and setting: to `CCCCCCCCCCCCCC(=O)OCC(COP(=O)([O-])OCC[N+](C)(C)C)OC(=O)CCCCCCCCCCCCC` (stereo unspecified) belongs “inactive”; to `C[C@H]1C[C@@H]2[C@H]([C@@H](O)C[C@@]3(C)[C@H]2CC[C@]3(O)C(=O)COC(=O)CCC(=O)O)[C@@]2(C)C=CC(=O)C=C12`, “inactive”. For the compound `CC(C)(CO)C(O)C(=O)NCCCC(=O)O` (stereo unspecified), the Potency result is “inactive”. Same read-out and setting: to `COC(F)(F)C(Cl)Cl` belongs “inactive”.

`C[N+](C)(C)CCOP(=O)([O-])OP(=O)(O)OC[C@H]1OC(n2ccc(N)nc2=O)[C@H](O)[C@@H]1O` (stereo partly specified): the outcome is “inactive [at 0.573 µM]”. Turning to `C[C@H]1O[C@]2(CS1)CN1CCC2CC1`, the Potency entry was “inactive”.

Take `CCCCc1cc2c(=O)c(C(=O)OC)c[nH]c2cc1OCc1ccccc1`: the Potency result is “inactive”. On the same count and under the same terms, to `O=C(Cn1c(=O)sc2ccc(Cl)cc21)N1CCN(CCO)CC1` belongs “inactive”; to `CCCCCc1ccc(C)cc1O`, “inactive”; to `CC1(C)S[C@@H]2[C@H](NC(=O)[C@H](N)c3ccccc3)C(=O)N2[C@H]1C(=O)OCOC(=O)[C@@H]1N2C(=O)C[C@H]2S(=O)(=O)C1(C)C`, “inactive”. On the same count and under the same terms, with `O=[N+]([O-])c1ccc(/C=C/c2cccc(CO)n2)o1` the entry was “inactive”.

With `CN(C)CC(c1ccc(O)cc1)C1(O)CCCCC1` (stereo unspecified), the Potency result is “inactive”. On to `FC(F)OC(Cl)C(F)(F)F` (stereo unspecified), for which the Potency entry is “inactive”. The same measure, in the same setting: to `Cc1cc(Nc2ccccc2C(=O)O)ccc1Cl` belongs “inactive”; to `CCCCCCCCCC(=O)OCCN1CCN(CC/C=C2/c3ccccc3Sc3ccc(Cl)cc32)CC1`, “inactive”; to `CC(=O)c1cc2cccc(OCC(O)CNC(C)C)c2o1` (stereo unspecified), “inactive”. The same measure, in the same setting: to `CC[C@H]1OC(=O)C[C@@H](OC(C)=O)[C@H](C)[C@@H](O[C@@H]2O[C@H](C)[C@@H](O[C@H]3C[C@@](C)(O)[C@@H](OC(=O)CC(C)C)[C@H](C)O3)[C@H](N(C)C)[C@H]2O)[C@@H](CC=O)C[C@@H](C)C(=O)/C=C/C(C)=C/[C@@H]1CO[C@@H]1O[C@H](C)[C@@H](O)[C@@H](OC)[C@H]1OC` belongs “inactive”; to `CCC1(C)OC(=O)N(C)C1=O` (stereo unspecified), “inactive”; to `CC=CC1=C(C(=O)O)N2C(=O)[C@@H](NC(=O)[C@H](N)c3ccc(O)cc3)[C@H]2SC1`, “inactive”.
